# Measurements from the supplement of paper PMC4466140.
# Molecular target: AgAbp1
# Assay: SPOT peptide array binding signal intensity (averaged, normalized) (arbitrary units (background-subtracted, floor 0; scale differs between SH3 domains)); higher = stronger binding of the SH3 domain to the peptide
# How it was run: (§1)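 E. coli BL21(DE3) was used to express GST-fused SH3 domains from four yeast species, which were then purified on glutathione Sepharose. These were incubated at 10 μg/ml in TBS-based blocking buffer overnight at 4°C on cellulose membranes carrying synthetic 15-mer peptides, in which cysteines were replaced by serines. Binding signal is the replicate average of normalized, background-subtracted spot intensity, in arbitrary units that differ between domains.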
row,Binder,SPOT peptide array binding signal intensity
1,VPKEPAPAPPPEPDM,≤ 0

# Molecular target: AgBbc1
# Assay: as above
# How it was run: as §1
row,Binder,SPOT peptide array binding signal intensity
1,VPKEPAPAPPPEPDM,0.5

# Molecular target: AgBem1-D1
# Assay: as above
# How it was run: as §1
row,Binder,SPOT peptide array binding signal intensity
1,VPKEPAPAPPPEPDM,≤ 0

# Molecular target: AgBzz1-D1
# Assay: as above
# How it was run: as §1
row,Binder,SPOT peptide array binding signal intensity
1,VPKEPAPAPPPEPDM,≤ 0

# Molecular target: AgBzz1-D2
# Assay: as above
# How it was run: as §1
row,Binder,SPOT peptide array binding signal intensity
1,VPKEPAPAPPPEPDM,7

# Molecular target: AgCyk3
# Assay: as above
# How it was run: as §1
row,Binder,SPOT peptide array binding signal intensity
1,VPKEPAPAPPPEPDM,≤ 0

# Molecular target: AgFus1
# Assay: as above
# How it was run: as §1
row,Binder,SPOT peptide array binding signal intensity
1,VPKEPAPAPPPEPDM,4.75

# Molecular target: AgHof1
# Assay: as above
# How it was run: as §1
row,Binder,SPOT peptide array binding signal intensity
1,VPKEPAPAPPPEPDM,3.88

# Molecular target: AgHse1
# Assay: as above
# How it was run: as §1
row,Binder,SPOT peptide array binding signal intensity
1,VPKEPAPAPPPEPDM,8

# Molecular target: AgLsb1
# Assay: as above
# How it was run: as §1
row,Binder,SPOT peptide array binding signal intensity
1,VPKEPAPAPPPEPDM,≤ 0

# Molecular target: AgLsb4
# Assay: as above
# How it was run: as §1
row,Binder,SPOT peptide array binding signal intensity
1,VPKEPAPAPPPEPDM,≤ 0

# Molecular target: AgMyo5
# Assay: as above
# How it was run: as §1
row,Binder,SPOT peptide array binding signal intensity
1,VPKEPAPAPPPEPDM,520

# Molecular target: AgNbp2
# Assay: as above
# How it was run: as §1
row,Binder,SPOT peptide array binding signal intensity
1,VPKEPAPAPPPEPDM,12

# Molecular target: AgRvs167
# Assay: as above
# How it was run: as §1
row,Binder,SPOT peptide array binding signal intensity
1,VPKEPAPAPPPEPDM,0.167

# Molecular target: AgSho1
# Assay: as above
# How it was run: as §1
row,Binder,SPOT peptide array binding signal intensity
1,VPKEPAPAPPPEPDM,3.75

# Molecular target: AgSla1-D1-D2
# Assay: as above
# How it was run: as §1
row,Binder,SPOT peptide array binding signal intensity
1,VPKEPAPAPPPEPDM,≤ 0

# Molecular target: AgSla1-D3
# Assay: as above
# How it was run: as §1
row,Binder,SPOT peptide array binding signal intensity
1,VPKEPAPAPPPEPDM,0.75

# Molecular target: CaAbp1-D1
# Assay: as above
# How it was run: as §1
row,Binder,SPOT peptide array binding signal intensity
1,VPKEPAPAPPPEPDM,≤ 0

# Molecular target: CaAbp1-D2
# Assay: as above
# How it was run: as §1
row,Binder,SPOT peptide array binding signal intensity
1,VPKEPAPAPPPEPDM,≤ 0

# Molecular target: CaBbc1
# Assay: as above
# How it was run: as §1
row,Binder,SPOT peptide array binding signal intensity
1,VPKEPAPAPPPEPDM,≤ 0

# Molecular target: CaBem1-D1
# Assay: as above
# How it was run: as §1
row,Binder,SPOT peptide array binding signal intensity
1,VPKEPAPAPPPEPDM,1.5

# Molecular target: CaBzz1-D1
# Assay: as above
# How it was run: as §1
row,Binder,SPOT peptide array binding signal intensity
1,VPKEPAPAPPPEPDM,42.8

# Molecular target: CaBzz1-D2
# Assay: as above
# How it was run: as §1
row,Binder,SPOT peptide array binding signal intensity
1,VPKEPAPAPPPEPDM,2.75

# Molecular target: CaCyk3
# Assay: as above
# How it was run: as §1
row,Binder,SPOT peptide array binding signal intensity
1,VPKEPAPAPPPEPDM,≤ 0

# Molecular target: CaFus1
# Assay: as above
# How it was run: as §1
row,Binder,SPOT peptide array binding signal intensity
1,VPKEPAPAPPPEPDM,39

# Molecular target: CaHof1
# Assay: as above
# How it was run: as §1
row,Binder,SPOT peptide array binding signal intensity
1,VPKEPAPAPPPEPDM,≤ 0

# Molecular target: CaHse1
# Assay: as above
# How it was run: as §1
row,Binder,SPOT peptide array binding signal intensity
1,VPKEPAPAPPPEPDM,2.12

# Molecular target: CaLsb1
# Assay: as above
# How it was run: as §1
row,Binder,SPOT peptide array binding signal intensity
1,VPKEPAPAPPPEPDM,≤ 0

# Molecular target: CaLsb4
# Assay: as above
# How it was run: as §1
row,Binder,SPOT peptide array binding signal intensity
1,VPKEPAPAPPPEPDM,≤ 0

# Molecular target: CaMyo5
# Assay: as above
# How it was run: as §1
row,Binder,SPOT peptide array binding signal intensity
1,VPKEPAPAPPPEPDM,180

# Molecular target: CaNbp2
# Assay: as above
# How it was run: as §1
row,Binder,SPOT peptide array binding signal intensity
1,VPKEPAPAPPPEPDM,37

# Molecular target: CaRvs167
# Assay: as above
# How it was run: as §1
row,Binder,SPOT peptide array binding signal intensity
1,VPKEPAPAPPPEPDM,≤ 0

# Molecular target: CaRvs167-3
# Assay: as above
# How it was run: as §1
row,Binder,SPOT peptide array binding signal intensity
1,VPKEPAPAPPPEPDM,3.25

# Molecular target: CaSho1
# Assay: as above
# How it was run: as §1
row,Binder,SPOT peptide array binding signal intensity
1,VPKEPAPAPPPEPDM,3.5

# Molecular target: CaSla1-D1-D2
# Assay: as above
# How it was run: as §1
row,Binder,SPOT peptide array binding signal intensity
1,VPKEPAPAPPPEPDM,9

# Molecular target: CaSla1-D3
# Assay: as above
# How it was run: as §1
row,Binder,SPOT peptide array binding signal intensity
1,VPKEPAPAPPPEPDM,≤ 0

# Molecular target: ScAbp1
# Assay: as above
# How it was run: as §1
row,Binder,SPOT peptide array binding signal intensity
1,VPKEPAPAPPPEPDM,≤ 0
